How the values were obtained:
Experiment in all cases: DAPPL (digital affinity profiling via proximity ligation, sequencing); 10 mM Tris-HCl pH 7.5, 50 mM NaCl, 1 mM DTT, 4% glycerol, room temperature, 30 min; GST-TFs on glutathione beads, 16-mer random dsDNA library, 0.1% formaldehyde crosslink after washing; high values mean tight binding
Settings in all cases: protein: recombinant; tags: N-terminal GST; dsDNA, one strand shown
FLI1 = target: T1, FLI1 (Homo sapiens, UniProt Q01543 1-452)
T1 sequence: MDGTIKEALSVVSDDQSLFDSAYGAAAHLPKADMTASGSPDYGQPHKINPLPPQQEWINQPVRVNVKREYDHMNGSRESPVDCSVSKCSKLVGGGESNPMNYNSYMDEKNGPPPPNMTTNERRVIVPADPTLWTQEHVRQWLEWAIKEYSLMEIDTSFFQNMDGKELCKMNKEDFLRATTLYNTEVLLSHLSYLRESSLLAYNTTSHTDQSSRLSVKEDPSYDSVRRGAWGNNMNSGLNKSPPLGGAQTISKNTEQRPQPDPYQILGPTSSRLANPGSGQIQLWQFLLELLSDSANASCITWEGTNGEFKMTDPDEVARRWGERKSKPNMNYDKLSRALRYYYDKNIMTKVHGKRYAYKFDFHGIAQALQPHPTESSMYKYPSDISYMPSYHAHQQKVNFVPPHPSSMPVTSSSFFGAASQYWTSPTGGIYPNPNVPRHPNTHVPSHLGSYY
Method in brief: (§1)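 Binding signal is defined as a hexamer's read frequency for one factor over its frequency for the tag-only sample. To obtain reads, GST-fused human transcription factors were expressed in yeast, captured on glutathione beads, barcoded with DNA and pooled with that sample. Pools met 200 nmole of a 16-mer random double-stranded DNA library in Tris/NaCl/DTT/glycerol buffer for 30 min at room temperature before washing, 0.1% formaldehyde crosslinking, proximity ligation (BsaI/T4 ligase, 1 h, 37 °C), PCR and Illumina NextSeq500 sequencing.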

ELK1 = target: T2, ELK1 (Homo sapiens, UniProt P19419 1-428)
T2 sequence: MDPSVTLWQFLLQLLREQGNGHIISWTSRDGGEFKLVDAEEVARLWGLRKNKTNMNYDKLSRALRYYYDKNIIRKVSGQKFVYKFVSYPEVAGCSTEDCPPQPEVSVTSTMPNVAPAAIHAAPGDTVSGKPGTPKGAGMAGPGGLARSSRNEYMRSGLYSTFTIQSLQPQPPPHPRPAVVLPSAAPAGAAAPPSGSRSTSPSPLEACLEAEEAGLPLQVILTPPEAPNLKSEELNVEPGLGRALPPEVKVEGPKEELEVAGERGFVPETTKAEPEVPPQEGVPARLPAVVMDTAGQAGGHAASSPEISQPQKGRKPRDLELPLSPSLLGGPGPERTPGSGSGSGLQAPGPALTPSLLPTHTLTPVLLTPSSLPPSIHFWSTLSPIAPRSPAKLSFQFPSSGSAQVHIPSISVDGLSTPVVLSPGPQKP
Method in brief: as §1

GABPA = target: T3, GABPA (Homo sapiens, UniProt Q06546 1-454)
T3 sequence: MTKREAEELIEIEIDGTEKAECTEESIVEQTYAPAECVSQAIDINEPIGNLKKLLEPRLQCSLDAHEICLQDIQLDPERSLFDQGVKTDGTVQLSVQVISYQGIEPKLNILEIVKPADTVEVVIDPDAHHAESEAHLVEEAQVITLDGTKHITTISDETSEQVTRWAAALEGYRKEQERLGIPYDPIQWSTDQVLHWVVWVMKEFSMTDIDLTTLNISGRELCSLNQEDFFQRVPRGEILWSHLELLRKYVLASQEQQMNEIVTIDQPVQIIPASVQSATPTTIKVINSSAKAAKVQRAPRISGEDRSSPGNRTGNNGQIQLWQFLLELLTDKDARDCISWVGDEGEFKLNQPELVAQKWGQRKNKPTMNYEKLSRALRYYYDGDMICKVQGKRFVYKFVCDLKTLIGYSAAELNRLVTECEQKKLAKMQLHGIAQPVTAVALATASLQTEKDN
Method in brief: as §1

ERG = target: T4, ERG (Homo sapiens, UniProt P11308 1-479)
T4 sequence: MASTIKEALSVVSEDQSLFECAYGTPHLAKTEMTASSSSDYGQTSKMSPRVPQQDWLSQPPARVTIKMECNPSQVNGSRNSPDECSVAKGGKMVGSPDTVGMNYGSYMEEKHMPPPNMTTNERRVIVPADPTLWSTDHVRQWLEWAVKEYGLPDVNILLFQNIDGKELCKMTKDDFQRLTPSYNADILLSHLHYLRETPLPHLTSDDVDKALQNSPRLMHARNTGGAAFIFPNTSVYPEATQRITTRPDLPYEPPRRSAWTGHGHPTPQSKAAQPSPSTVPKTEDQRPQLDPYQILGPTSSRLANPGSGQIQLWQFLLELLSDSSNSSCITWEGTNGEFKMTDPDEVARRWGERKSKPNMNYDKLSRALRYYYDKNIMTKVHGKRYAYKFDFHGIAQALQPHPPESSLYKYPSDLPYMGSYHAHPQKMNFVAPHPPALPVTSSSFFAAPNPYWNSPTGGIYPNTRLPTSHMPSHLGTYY
Method in brief: as §1

ELF1 = ELF1 (Homo sapiens, UniProt P32519 1-619)
Chain of ELF1 (P32519 whole entry): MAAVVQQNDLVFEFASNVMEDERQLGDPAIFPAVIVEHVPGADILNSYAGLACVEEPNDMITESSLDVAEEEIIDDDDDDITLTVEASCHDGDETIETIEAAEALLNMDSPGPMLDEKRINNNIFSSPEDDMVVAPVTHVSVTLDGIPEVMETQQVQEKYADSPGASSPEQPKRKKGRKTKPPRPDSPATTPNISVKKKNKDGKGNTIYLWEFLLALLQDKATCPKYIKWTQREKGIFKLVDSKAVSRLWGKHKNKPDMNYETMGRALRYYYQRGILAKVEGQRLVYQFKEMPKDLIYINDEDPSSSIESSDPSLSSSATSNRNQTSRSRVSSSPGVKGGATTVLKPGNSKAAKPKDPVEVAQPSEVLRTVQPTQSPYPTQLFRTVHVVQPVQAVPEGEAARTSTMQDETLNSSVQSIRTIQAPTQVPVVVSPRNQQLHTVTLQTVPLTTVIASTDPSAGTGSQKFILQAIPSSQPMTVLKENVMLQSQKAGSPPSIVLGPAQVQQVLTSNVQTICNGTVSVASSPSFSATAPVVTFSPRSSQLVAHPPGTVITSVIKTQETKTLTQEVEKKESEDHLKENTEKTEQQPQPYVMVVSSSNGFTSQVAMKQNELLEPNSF
Method in brief: as §1

EHF = target: T5, EHF (Homo sapiens, UniProt Q9NZC4 1-300)
T5 sequence: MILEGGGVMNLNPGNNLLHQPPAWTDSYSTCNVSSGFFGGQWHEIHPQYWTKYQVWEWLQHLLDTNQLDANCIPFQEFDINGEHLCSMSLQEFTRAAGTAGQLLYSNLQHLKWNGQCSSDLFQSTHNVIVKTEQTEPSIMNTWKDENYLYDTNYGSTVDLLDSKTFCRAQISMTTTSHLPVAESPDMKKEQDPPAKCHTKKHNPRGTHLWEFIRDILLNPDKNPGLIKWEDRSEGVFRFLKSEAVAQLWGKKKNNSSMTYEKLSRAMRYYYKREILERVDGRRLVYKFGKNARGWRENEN
Method in brief: as §1

SPI1 = SPI1 (Homo sapiens, UniProt P17947 1-270)
Method in brief: as §1

SPIB = SPIB (Homo sapiens, UniProt Q01892 1-262)
Chain of SPIB (Q01892 whole entry): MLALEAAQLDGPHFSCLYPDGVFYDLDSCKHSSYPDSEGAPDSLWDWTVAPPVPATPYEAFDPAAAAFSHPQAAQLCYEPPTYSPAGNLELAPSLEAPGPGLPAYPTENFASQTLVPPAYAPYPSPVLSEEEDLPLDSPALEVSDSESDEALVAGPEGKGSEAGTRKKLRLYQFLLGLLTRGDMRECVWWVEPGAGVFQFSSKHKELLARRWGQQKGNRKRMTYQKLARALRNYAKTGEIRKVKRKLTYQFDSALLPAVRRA
Method in brief: as §1

ETV5 = ETV5 (Homo sapiens, UniProt P41161 1-510)
Chain of ETV5 (P41161 whole entry): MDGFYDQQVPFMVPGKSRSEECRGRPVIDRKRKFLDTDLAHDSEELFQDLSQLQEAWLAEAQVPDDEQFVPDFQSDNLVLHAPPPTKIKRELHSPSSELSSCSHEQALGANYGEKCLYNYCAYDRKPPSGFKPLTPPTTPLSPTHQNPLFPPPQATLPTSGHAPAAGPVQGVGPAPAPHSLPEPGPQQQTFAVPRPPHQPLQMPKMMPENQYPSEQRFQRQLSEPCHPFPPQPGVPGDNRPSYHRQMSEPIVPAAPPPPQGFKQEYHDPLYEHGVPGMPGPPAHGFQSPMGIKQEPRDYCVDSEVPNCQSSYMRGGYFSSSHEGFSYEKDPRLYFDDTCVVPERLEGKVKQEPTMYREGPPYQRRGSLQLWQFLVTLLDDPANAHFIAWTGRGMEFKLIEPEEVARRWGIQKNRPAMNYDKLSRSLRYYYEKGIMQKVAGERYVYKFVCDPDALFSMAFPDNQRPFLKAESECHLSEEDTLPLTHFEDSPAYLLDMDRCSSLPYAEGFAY
Method in brief: as §1

SPIC = target: T6, SPIC (Homo sapiens, UniProt Q8N5J4 1-248)
T6 sequence: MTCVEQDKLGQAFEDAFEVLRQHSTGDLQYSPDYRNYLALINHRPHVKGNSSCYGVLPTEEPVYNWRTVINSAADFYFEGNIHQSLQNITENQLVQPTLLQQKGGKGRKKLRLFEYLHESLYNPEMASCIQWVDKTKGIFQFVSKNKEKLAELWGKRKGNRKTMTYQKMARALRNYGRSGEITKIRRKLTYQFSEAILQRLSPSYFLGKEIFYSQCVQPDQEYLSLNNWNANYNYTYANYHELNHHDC
Method in brief: as §1

ELF4 = ELF4 (Homo sapiens, UniProt Q99607 1-663)
Chain of ELF4 (Q99607 whole entry): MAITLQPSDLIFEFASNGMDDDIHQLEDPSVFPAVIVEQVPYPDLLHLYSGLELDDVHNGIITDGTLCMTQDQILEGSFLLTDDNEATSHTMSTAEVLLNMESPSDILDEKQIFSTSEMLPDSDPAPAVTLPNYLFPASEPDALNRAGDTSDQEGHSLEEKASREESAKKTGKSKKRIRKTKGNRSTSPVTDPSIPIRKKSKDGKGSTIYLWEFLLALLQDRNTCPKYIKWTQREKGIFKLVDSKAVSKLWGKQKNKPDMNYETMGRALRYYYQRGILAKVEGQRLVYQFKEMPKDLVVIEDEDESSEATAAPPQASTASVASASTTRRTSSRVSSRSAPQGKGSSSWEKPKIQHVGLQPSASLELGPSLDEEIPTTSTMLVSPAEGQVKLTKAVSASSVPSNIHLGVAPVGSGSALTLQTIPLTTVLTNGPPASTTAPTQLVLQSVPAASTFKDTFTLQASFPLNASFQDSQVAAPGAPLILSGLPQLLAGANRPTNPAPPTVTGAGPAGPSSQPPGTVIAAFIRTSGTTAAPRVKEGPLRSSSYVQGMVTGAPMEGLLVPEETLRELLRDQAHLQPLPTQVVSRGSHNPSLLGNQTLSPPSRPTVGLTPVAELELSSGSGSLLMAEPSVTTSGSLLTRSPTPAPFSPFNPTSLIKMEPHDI
Method in brief: as §1

ETV1 = ETV1 (Homo sapiens, UniProt P50549 1-477)
Chain of ETV1 (P50549 whole entry): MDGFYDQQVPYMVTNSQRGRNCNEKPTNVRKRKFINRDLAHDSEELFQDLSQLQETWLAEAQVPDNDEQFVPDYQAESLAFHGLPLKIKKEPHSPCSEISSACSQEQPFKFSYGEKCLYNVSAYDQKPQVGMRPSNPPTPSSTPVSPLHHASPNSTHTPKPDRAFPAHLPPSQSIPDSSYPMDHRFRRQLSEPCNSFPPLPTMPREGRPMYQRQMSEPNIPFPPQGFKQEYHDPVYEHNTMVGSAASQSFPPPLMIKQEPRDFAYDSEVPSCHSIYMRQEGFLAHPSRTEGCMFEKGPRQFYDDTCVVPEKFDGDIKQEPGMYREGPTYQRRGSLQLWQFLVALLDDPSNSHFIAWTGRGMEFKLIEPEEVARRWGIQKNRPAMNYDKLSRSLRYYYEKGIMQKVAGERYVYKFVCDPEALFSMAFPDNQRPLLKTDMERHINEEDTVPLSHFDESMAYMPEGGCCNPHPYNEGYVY
Method in brief: as §1

ETS2 = target: T7, ETS2 (Homo sapiens, UniProt P15036 1-469)
T7 sequence: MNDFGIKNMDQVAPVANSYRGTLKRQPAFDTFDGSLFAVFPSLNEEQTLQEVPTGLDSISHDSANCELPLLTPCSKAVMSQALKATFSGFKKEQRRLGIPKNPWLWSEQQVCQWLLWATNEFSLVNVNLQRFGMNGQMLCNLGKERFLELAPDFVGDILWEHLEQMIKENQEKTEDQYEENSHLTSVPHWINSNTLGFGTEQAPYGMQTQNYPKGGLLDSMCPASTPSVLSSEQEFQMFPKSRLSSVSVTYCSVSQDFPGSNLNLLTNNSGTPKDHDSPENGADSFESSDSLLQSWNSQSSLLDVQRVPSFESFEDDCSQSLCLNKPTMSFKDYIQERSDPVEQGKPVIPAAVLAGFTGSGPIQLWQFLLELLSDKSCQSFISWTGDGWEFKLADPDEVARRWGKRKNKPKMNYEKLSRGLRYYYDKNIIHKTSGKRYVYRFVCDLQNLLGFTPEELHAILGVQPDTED
Method in brief: as §1

ETV3 = target: T8, ETV3 (Homo sapiens, UniProt P41162-2 1-143)
T8 sequence: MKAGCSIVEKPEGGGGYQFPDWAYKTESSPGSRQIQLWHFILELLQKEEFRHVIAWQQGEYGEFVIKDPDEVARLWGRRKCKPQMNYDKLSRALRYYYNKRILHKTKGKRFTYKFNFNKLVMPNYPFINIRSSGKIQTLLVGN
Method in brief: as §1

ERF = target: T9, ERF (Homo sapiens, UniProt P50548 1-548)
T9 sequence: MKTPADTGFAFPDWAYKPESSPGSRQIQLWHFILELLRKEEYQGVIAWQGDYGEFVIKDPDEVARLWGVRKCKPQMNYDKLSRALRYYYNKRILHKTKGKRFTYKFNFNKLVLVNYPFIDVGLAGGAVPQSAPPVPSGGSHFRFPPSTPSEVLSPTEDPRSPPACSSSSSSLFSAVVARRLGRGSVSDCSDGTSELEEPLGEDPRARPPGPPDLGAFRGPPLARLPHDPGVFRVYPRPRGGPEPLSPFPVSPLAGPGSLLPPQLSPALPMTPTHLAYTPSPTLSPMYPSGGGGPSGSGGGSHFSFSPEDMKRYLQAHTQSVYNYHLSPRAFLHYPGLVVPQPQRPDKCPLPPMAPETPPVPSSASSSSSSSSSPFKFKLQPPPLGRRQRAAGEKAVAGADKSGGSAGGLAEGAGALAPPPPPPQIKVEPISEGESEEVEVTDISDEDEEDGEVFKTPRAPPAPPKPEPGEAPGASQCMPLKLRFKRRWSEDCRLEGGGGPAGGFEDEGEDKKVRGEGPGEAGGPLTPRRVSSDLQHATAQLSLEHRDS
Method in brief: as §1

ETV3L = target: T10, ETV3L (Homo sapiens, UniProt Q6ZN32 1-361)
T10 sequence: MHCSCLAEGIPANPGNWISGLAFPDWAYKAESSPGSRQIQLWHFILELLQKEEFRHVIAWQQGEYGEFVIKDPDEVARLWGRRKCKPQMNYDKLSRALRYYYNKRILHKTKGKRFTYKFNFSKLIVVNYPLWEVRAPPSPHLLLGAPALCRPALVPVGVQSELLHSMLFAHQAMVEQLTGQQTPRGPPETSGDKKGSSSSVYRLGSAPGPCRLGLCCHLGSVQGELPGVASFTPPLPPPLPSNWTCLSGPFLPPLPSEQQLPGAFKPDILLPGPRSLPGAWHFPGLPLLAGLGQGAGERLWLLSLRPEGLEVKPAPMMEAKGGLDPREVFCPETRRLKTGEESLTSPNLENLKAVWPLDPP
Method in brief: as §1

SPDEF = target: T11, SPDEF (Homo sapiens, UniProt O95238 1-335)
T11 sequence: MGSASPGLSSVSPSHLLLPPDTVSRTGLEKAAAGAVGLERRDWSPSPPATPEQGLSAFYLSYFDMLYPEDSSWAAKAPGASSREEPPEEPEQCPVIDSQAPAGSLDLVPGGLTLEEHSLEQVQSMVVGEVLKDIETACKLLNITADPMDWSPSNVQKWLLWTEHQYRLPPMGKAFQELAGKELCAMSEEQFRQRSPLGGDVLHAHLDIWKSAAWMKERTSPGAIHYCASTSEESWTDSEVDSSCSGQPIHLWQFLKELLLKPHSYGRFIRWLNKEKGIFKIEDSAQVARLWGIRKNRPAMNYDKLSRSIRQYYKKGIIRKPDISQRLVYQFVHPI
Method in brief: as §1

Sequence: AAGGGT
- binding signal (FLI1): 1 fold enrichment (6-mer frequency, TF over GST control)
- binding signal (ELK1): 1.01 fold enrichment (6-mer frequency, TF over GST control)
- binding signal (GABPA): 1.01 fold enrichment (6-mer frequency, TF over GST control)
- binding signal (ERG): 1 fold enrichment (6-mer frequency, TF over GST control)
- binding signal (ELF1): 1.01 fold enrichment (6-mer frequency, TF over GST control)
- binding signal (EHF): 1.01 fold enrichment (6-mer frequency, TF over GST control)
- binding signal (SPI1): 1.05 fold enrichment (6-mer frequency, TF over GST control)
- binding signal (SPIB): 1.04 fold enrichment (6-mer frequency, TF over GST control)
- binding signal (ETV5): 1.05 fold enrichment (6-mer frequency, TF over GST control)
- binding signal (SPIC): 1.08 fold enrichment (6-mer frequency, TF over GST control)
- binding signal (ELF4): 1.01 fold enrichment (6-mer frequency, TF over GST control)
- binding signal (ETV1): 1.05 fold enrichment (6-mer frequency, TF over GST control)
- binding signal (ETS2): 1.07 fold enrichment (6-mer frequency, TF over GST control)
- binding signal (ETV3): 1.05 fold enrichment (6-mer frequency, TF over GST control)

Sequence: GTTGAT
- binding signal (FLI1): 1.04 fold enrichment (6-mer frequency, TF over GST control)
- binding signal (ELK1): 1.12 fold enrichment (6-mer frequency, TF over GST control)
- binding signal (GABPA): 1.12 fold enrichment (6-mer frequency, TF over GST control)
- binding signal (ERG): 1.08 fold enrichment (6-mer frequency, TF over GST control)
- binding signal (ELF1): 1.11 fold enrichment (6-mer frequency, TF over GST control)
- binding signal (EHF): 1.04 fold enrichment (6-mer frequency, TF over GST control)
- binding signal (SPI1): 1.12 fold enrichment (6-mer frequency, TF over GST control)
- binding signal (SPIB): 1.1 fold enrichment (6-mer frequency, TF over GST control)
- binding signal (ETV5): 1.14 fold enrichment (6-mer frequency, TF over GST control)
- binding signal (SPIC): 1.17 fold enrichment (6-mer frequency, TF over GST control)
- binding signal (ELF4): 1.15 fold enrichment (6-mer frequency, TF over GST control)
- binding signal (ETV1): 1.09 fold enrichment (6-mer frequency, TF over GST control)
- binding signal (ERF): 1.05 fold enrichment (6-mer frequency, TF over GST control)
- binding signal (ETV3L): 1.09 fold enrichment (6-mer frequency, TF over GST control)
- binding signal (SPDEF): 1.07 fold enrichment (6-mer frequency, TF over GST control)
- binding signal (ETV3): 1.08 fold enrichment (6-mer frequency, TF over GST control)

— PMC7862700, “An all-to-all approach to the identification of sequence-specific readers for epigenetic DNA modifications on cytosine”
